Reference: PubChem BioAssay (NCI)
This is part of a sample that, as a whole, favours compounds with a hit. Of some 79,000 tested, about 15% had one in any assay. No stated cut-off is given here; in the data, active means growth inhibition above about 70%; inactive means the rest. Where a SMILES comes first, the peptide text is derived from it. [ ]: non-standard residue; d: D form. The star is where a group is joined. ξ: configuration not given here. Bz = O=C(c1ccccc1)*; Bn = c1ccc(C*)cc1; ξC = NC(CS)C(=O)O

What was measured:
[1] = NCI Yeast Anticancer Drug Screen. Data for the rad50 strain (AID 155);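 further: 0% = growth of vehicle-only cultures of the same strain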; conditions: S. cerevisiae rad50 strain growth inhibition; at 50.0 µM; active compounds read high
How it was run: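 Cells are treated with compound, grown, and their growth is then scored against vehicle-only cultures of the same repair-deficient yeast strain.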

[2] = NCI Yeast Anticancer Drug Screen. Data for the mec2-1 strain (AID 157); conditions: S. cerevisiae mec2-1 strain, at 50.0 µM, active compounds read high
How it was run: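 Test agents were screened against the mec2-1 yeast strain, with defined DNA repair or cell cycle alteration. Growth was scored as inhibition against vehicle-only controls.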

[3] = NCI Yeast Anticancer Drug Screen. Data for the sgs1 mgt1 strain (AID 161);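 further: 0% = growth of cultures given vehicle only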; conditions: S. cerevisiae sgs1 mgt1 strain, at 50.0 µM, active compounds read high
How it was run: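 Inhibition of yeast growth, normalised to vehicle-treated controls, is reported for a strain bearing genetic alterations in DNA damage repair.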

[4] = NCI Yeast Anticancer Drug Screen. Data for the cln2 rad14 strain (AID 165);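 further: 0% = growth equal to vehicle treated cultures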; conditions: S. cerevisiae cln2 rad14 strain, at 50.0 µM, active compounds read high
How it was run: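 Growth of compound-exposed yeast (cln2 rad14 genotype) measured and expressed as inhibition relative to vehicle.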

[5] = NCI Yeast Anticancer Drug Screen. Data for the bub3 strain (AID 167); conditions: S. cerevisiae bub3 mutant strain, at 50.0 µM, active compounds read high
How it was run: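 Part of a panel of yeast mutants defective in DNA damage repair or cell cycle regulation. Each strain is grown with compound, and inhibition is calculated relative to solvent-treated cultures.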

[6] = NCI Yeast Anticancer Drug Screen. Data for the mlh1 rad18 strain (AID 175); conditions: S. cerevisiae mlh1 rad18 strain growth inhibition; at 50.0 µM; active compounds read high
How it was run: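 In this whole-cell yeast screen, a strain with altered DNA damage repair is challenged with compound, and its growth is measured against matched vehicle-treated controls.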

Measured: growth inhibition

O=C(O)C(Cl)(c1ccccc1)c1ccccc1
inactive: [1] -6.5% | [2] -13% | [3] 7.5% | [4] -19.9% | [5] 3.55% | [6] -12.8%

O=C1CC(c2ccccc2)NCN1 (stereo not drawn)
inactive: [1] 3.95% | [2] 1% | [3] 7.1% | [4] 2.2% | [5] -2.4% | [6] 8.3%

CCCN(CCC)S(=O)(=O)c1ccc(NC(=O)OC(CC)c2ccco2)cc1 (stereo not drawn)
inactive: [1] 27.8% | [2] -3.8% | [3] 8% | [4] 7.85% | [5] -5.5% | [6] 8.8%

S=c1cc(S)nc[nH]1
inactive: [1] 29% | [2] 8.3% | [3] 11.9% | [4] 20.9% | [5] 23.9% | [6] 9.45%

CN(C)c1nnnn1-c1c(N)n(C)c(=O)n(C)c1=O
inactive: [1] -30.1% | [2] -23.2% | [3] 0% | [4] 6.4% | [5] -26.8% | [6] -27.1%

Cc1ccc2nc(-c3ccc4nc(-c5ccc(N=Nc6ccc(-c7nc8ccc(-c9nc%10ccc(C)c(S(=O)(=O)O)c%10s9)cc8s7)cc6)cc5)sc4c3)sc2c1S(=O)(=O)O
inactive: [1] 12.7% | [2] -13% | [3] 21.4% | [4] -0.3% | [5] -3.2% | [6] -26.9%

CN(C)C(=O)C1C2CCC(C3CC32)C1C(=O)N(C)C (stereo not drawn)
inactive: [1] 22.9% | [2] 11.8% | [3] 37.2% | [4] 24.4% | [5] 24.6% | [6] 23.4%

O=C1Oc2ccccc2C(=O)C1=S1CCCC1
inactive: [1] 6.9% | [2] 12.1% | [3] 9.3% | [4] 18.6% | [5] 9.05% | [6] 14.6%

CS(=O)(=O)OC1CCCCC1OS(C)(=O)=O (stereo not drawn)
inactive: [1] 3.15% | [2] 8.25% | [3] 22.2% | [4] -1.85% | [5] 7.55% | [6] 9.15%

Cc1ccc2c(c1)C(c1ccccc1)(c1ccccc1)OC2=O
inactive: [1] 17.6% | [2] 11.9% | [3] 6.75% | [4] 7.95% | [5] 11.4% | [6] 20.4%

N#CCCn1ncc(C#N)c1N
inactive: [1] 3.4% | [2] -7.95% | [3] -1.5% | [4] -38.5% | [5] -2.5% | [6] 8.5%

COc1ccc(C2c3cc4c(cc3OC(N3CCOCC3)C2C)OCO4)c(OC)c1OC (stereo not drawn)
inactive: [1] 2.45% | [2] 5.4% | [3] 14% | [4] -1.1% | [5] 11.8% | [6] 21.7%

O=C1CC[C@H]2[C@@H]3N1c1ccccc1[C@@]31CCN3C/C(=C/CBr)[C@@H]2C[C@H]31
inactive: [1] 21.4% | [2] -3.05% | [3] 6.25% | [4] 19.4% | [5] -1.8% | [6] 11.1%

N#Cc1c(C(F)(F)F)cc(-c2cccs2)nc1SC(C(=O)Nc1c(F)cccc1F)c1ccccc1 (stereo not drawn)
inactive: [1] 15.8% | [2] -19.6% | [3] 23% | [4] 20.2% | [5] 15% | [6] 25.9%

O=[N+]([O-])c1ccc(O)c(C=NCCCN=Cc2cc([N+](=O)[O-])ccc2O)c1
inactive: [1] 0.7% | [2] 7.95% | [3] -5% | [4] -6.95% | [5] 9% | [6] -11.3%

Cc1cc(Cl)ccc1NC(=O)C(=O)Cc1nc2ccc(C(=O)c3ccccc3)cc2[nH]c1=O
inactive: [1] 5.15% | [2] -4.75% | [3] -4.85% | [4] 22.9% | [5] 26.4% | [6] 7.15%

CC(=O)C(N=Nc1nc2ccccc2[nH]1)C(C)=O
inactive: [1] 27.1% | [2] 14.1% | [3] -1.8% | [4] 15.2% | [5] 47.9% | [6] 32.5%

N/C(=N\Cl)C(Cl)(Cl)Cl
inactive: [1] -17.9% | [2] -16.5% | [3] 6.25% | [4] -26.6% | [5] 2.1% | [6] -21.4%

O=C(CNC(=O)c1ccccc1)NC(CSCc1ccccc1)C(=O)O (stereo not drawn) (Bz-Gly-[ξC](Bn)-OH)
inactive: [1] -12.4% | [2] 5.55% | [3] -28.8% | [4] -19.1% | [5] -34.2% | [6] -1.3%

C1=Nc2ccccc2/C1=C/c1cccs1
inactive: [1] 35.5% | [2] 37% | [3] 12.1% | [4] -47.4% | [5] 13% | [6] 48.8%

Fc1c(F)c(F)c(CCc2c(F)c(F)c(F)c(F)c2F)c(F)c1F
inactive: [1] 11.2% | [2] -8.2% | [3] 15.9% | [4] -39.1% | [5] -41.4% | [6] 19.2%

CC1CC(C)(C)NC(c2ccccc2)O1 (stereo not drawn)
inactive: [1] 1.75% | [2] -5% | [3] 1.3% | [4] 10.1% | [5] -14.4% | [6] 29.4%

CCN(CC)CCCS/C(N)=N\S(=O)(=O)c1ccc(N)cc1
inactive: [1] -6.35% | [2] -41% | [3] -20.2% | [4] -7.8% | [5] -0.5% | [6] -16.6%

Cc1cc(C(=O)C[n+]2ccccc2)c(CN2C(=O)c3ccccc3C2=O)c(=O)n1C
inactive: [1] 14.8% | [2] -14.3% | [3] -3.9% | [4] -19.1% | [5] 6.3% | [6] 6.55%

CC(=O)Nc1ccc(Cc2ccc(O)cc2)cc1
inactive: [1] 1.55% | [2] 6.65% | [3] -3.75% | [4] -31.1% | [5] -3.55% | [6] -1.45%

O=C(c1cccnc1)c1cc(-c2ccccn2)c(=O)n2ccccc12
inactive: [1] 0.7% | [2] 1.95% | [3] -13.6% | [4] -1.05% | [5] -15.8% | [6] -36.6%

COc1ccc(CC#N)c(OCc2ccccc2)c1
inactive: [1] 2.35% | [2] 8.3% | [3] -10.2% | [4] 3.55% | [5] 1.8% | [6] -17.5%

CSc1cccc(N)c1
inactive: [1] -23.6% | [2] -12.4% | [3] -46.1% | [4] 6.1% | [5] -6.8% | [6] -5.65%

CN(C)CC(CN(C)C)C(=O)c1ccccc1
inactive: [1] 8.6% | [2] 19.6% | [3] 16.3% | [4] -1% | [5] -24.1% | [6] -4.05%

Clc1cc2nn(C3CCCCO3)nc2cc1Cl (stereo not drawn)
inactive: [1] 0.65% | [2] -12.8% | [3] -18.4% | [4] -15.9% | [5] 16.9% | [6] -44.8%

CC(CCC(=O)O)C1CCC2C3CCC4CC(OC=O)CCC4(C)C3CC(=O)C12C (stereo not drawn)
inactive: [1] -5.9% | [2] -3.25% | [3] -12.8% | [4] 0.15% | [5] -1.6% | [6] -13.9%

[C-]#[N+]C([N+]#[C-])=C(C)OCC
inactive: [1] 7.9% | [2] 5.1% | [3] -5.2% | [4] 10.8% | [5] 21.6% | [6] 2.5%

O=c1[nH]c2cc(Cl)ccc2nc1/C=C(\O)c1ccc(O)cc1
inactive: [1] 31% | [2] 2.25% | [3] 0.2% | [4] 7.05% | [5] -20% | [6] 13.7%

Cn1c(=O)c2[nH]c(Cl)nc2n(C)c1=O
inactive: [1] 9.6% | [2] -23.6% | [3] 6.7% | [4] -3.8% | [5] -16.6% | [6] -8.55%

Cc1ccc(NC(=O)c2cc3c(cc2Cl)Sc2nccn2S3(=O)=O)cc1
inactive: [1] 21.7% | [2] 11.3% | [3] 12.7% | [4] -25.9% | [5] 11.4% | [6] 39.1%

C/C(=N/NC(N)=S)c1cn[nH]c1C
inactive: [1] -64.3% | [2] -19.9% | [3] -16.1% | [4] -55.4% | [5] 4.5% | [6] -1.6%

COc1ccc(-c2oc3ccc(C)cc3c(=O)c2O)cc1
inactive: [1] 6.9% | [2] -8% | [3] -14.8% | [4] 14.8% | [5] -5.7% | [6] -26.8%

Cc1ccc(NC(=O)Oc2ccc(Br)cc2Br)c([N+](=O)[O-])c1
inactive: [1] 9.3% | [2] -1.5% | [3] 13.7% | [4] 11.2% | [5] 4.55% | [6] -6.9%
